Screens (PubChem)
Hits are enriched below; roughly 6.8% of the tested compounds scored in any of these assays.
Spn PMK inh – S. pneumoniae PMK inhibitors, primary screen, biochemical, mevalonate pathway, pilot trial included; phosphomevalonate kinase (Streptococcus pneumoniae D39); purified PMK, PK/LDH-coupled NADH absorbance 340 nm; inhibition, % at 10 µM; actives 0.49% (n = 65,000);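 active = top-ranked compounds by inhibition in the single 10 µM screen, taking a fixed number of the strongest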
MK inhibit – S. pneumoniae MK inhibitors, primary screen, biochemical, PK/LDH-coupled NADH absorbance; mevalonate kinase [Streptococcus pneumoniae D39]; purified MK, PK/LDH-coupled NADH absorbance 340 nm; inhibition, % at 10 µM; actives 0.48% (n = 65,000); AID 555, 2006;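 active = ranked among the strongest by inhibition in the single 10 µM screen, a fixed top-ranked set picked for dose follow-up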
NADH coupling – inhibitors of PK/LDH coupling enzymes, profiling panel, artefact control, biochemical, MLSMR library; IC50, µM (highest dose often 10 µM); actives 0.02% (n = 65,000); AID 774, 2007; coupled PK/LDH NADH assays, four targets;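 active = single-dose screening hits from any of four coupled enzyme assays that gave an IC50 when retested across doses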;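 note: the DPM-DC format reads NADH fluorescence rather than 340 nm absorbance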
Abs 340nm – compound light absorbance at 340 nm, profiling panel, artefact control, biochemical, MLSMR library, data from PS, PMK, MK assays | compound absorbance at 340 nm, fold over control | fold change at 10 µM | 65,000 tested, under 10 active;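 active = at 10 µM dose, initial 340 nm absorbance at least 2 fold that of control wells; inactive = change under 2 fold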;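 note: initial absorbance extrapolated from kinetic A340 decline of NADH oxidation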
Fluor 339 460 – intrinsic fluorescence of library compounds, ex339/em460 – biochemical, MLSMR library, data from DPM-DC assay, artefact control, profiling panel; compound autofluorescence, ex339/em460 nm, NADH buffer; stronger effect = higher value; 1 = no-compound wells, NADH background; fluorescence fold increase at 10 µM; actives 5.5% (n = 65,000); AID 709, 2007;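 active = at 10 µM, mean starting fluorescence two-fold or more over control wells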;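 note: signal is the first read of a kinetic run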
Spn DPM-DC inh – S. pneumoniae DPM-DC inhibitors, primary screen, biochemical, PK/LDH-coupled NADH fluorescence. diphosphomevalonate decarboxylase (Streptococcus pneumoniae D39). purified DPM-DC. calls only at 10 µM. actives 0.49% (n = 65,000);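 active = the 320 compounds with the highest percent inhibition in the single-dose primary screen, excluding strongly autofluorescent ones, cut at about 32% in these data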;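 note: kinetic rate of NADH fluorescence loss reporting ADP formed by the decarboxylase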
Each line names hits and unclear results; the compound was inactive in the other large screens.

Nc1nnc(-c2cc3ccccc3oc2=O)s1	Fluor 339 460 3.01 (not shown: Spn DPM-DC inh)
Cc1nc2cc(NC(=O)N3CC4(C)CC3CC(C)(C)C4)ccc2n1C (configuration not stated)	none
O=C(Nc1cccc2nsnc12)c1ccc2c(c1)OCCO2	none
Cc1cn2nc(N)c3ccccc3c2n1	Fluor 339 460 5 (not shown: Spn DPM-DC inh)
CCCc1nc2oc3c(NCc4ccccn4)ncnc3c2c2c1COC(C)(C)C2	Fluor 339 460 2.7
O=C(c1cnn2c(C(F)(F)F)cc(-c3ccccc3)nc12)N1CCOCC1	none
COc1cccc(C(=O)CN2C(=O)C(C)(C)Oc3ccc(C(=O)N4CCCCCC4)cc32)c1	none
CC1=C(C(=O)Nc2cccc(C)n2)C(c2ccc3c(c2)OCO3)C2=C(CC(c3ccco3)CC2=O)N1 (configuration not stated)	Fluor 339 460 2.32
Cc1ccc2cc3cc(C(=O)NCCCN4CCc5ccccc5C4)oc3nc2c1	Fluor 339 460 5.1 (not shown: Spn DPM-DC inh)
CC1(C(=O)N(CC(=O)NC2CCCC2)Cc2ccco2)CC(=O)N=C2C=CC=CN21 (configuration not stated)	Fluor 339 460 4.85 (not shown: Spn DPM-DC inh)
CCN1CCN(C(c2ccccc2OC)c2nnnn2C2CCCCC2)CC1 (configuration not stated)	none
COc1ccc(CN2CCN(C(=O)c3ccco3)CC2)cc1OCc1ccccc1	MK inhibit 52
Cc1ccc(OCc2nc(C#N)c(N3CCN(Cc4ccccc4)CC3)o2)cc1	none
CCOC(=O)c1c(C)n(OCc2ccccc2)c2ccc3c(no[n+]3[O-])c12	Spn DPM-DC inh active
CCOC(=O)CSc1nc2ccccc2c(=O)n1CC1CCCO1 (configuration not stated)	none
CC1(C)CC(=O)C2=C(C1)Nc1ncnn1C2c1ccccn1 (configuration not stated)	none
Cn1c(=O)c2c(nc(CN3CCN(C(=O)c4ccco4)CC3)n2CCCc2ccccc2)n(C)c1=O	none
CCN(CC)C(=O)Oc1ccc(NC(C)=O)cc1	none
O=C(NC1CCCC1)c1cnn2c(C(F)(F)F)cc(-c3ccc4c(c3)OCO4)nc12	Fluor 339 460 2.1
Fc1ccc(-c2cc(C(F)(F)F)nc(N3CCCCC3)n2)cc1	none
Cc1cc2n(n1)C(c1ccc(N(C)C)cc1)Nc1ccccc1-2 (configuration not stated)	Fluor 339 460 3.7 (not shown: Spn DPM-DC inh)
CCOC(=O)C1C(=O)CC(C)(O)C(C(=O)OCC)C1c1ccccc1OC (configuration not stated)	none
CC1=C(C)SC(=C(C#N)c2nnc(N3CCOCC3)n2-c2ccccc2)S1	none
Cn1c(=O)c2nc(-c3ccc(Cl)cc3Cl)oc2c2ccccc21	Fluor 339 460 2.04 (not shown: Spn DPM-DC inh)
O=C(CSc1nc(-c2ccco2)cc(C(F)(F)F)n1)NC1CCCC1	none
COc1ccc2[nH]c(=O)c(CN(Cc3ccco3)C(=O)c3ccccc3)cc2c1	Fluor 339 460 3.74 (not shown: Spn DPM-DC inh)
COc1cccc(OC)c1C(=O)N1CCN(S(=O)(=O)c2ccc(C)cc2)CC1	none
CCN(CC)CCSc1nc(O)c(C(C)C)c(=O)[nH]1	Spn PMK inh 25.0
CCN(CC)c1ccc2cc(-c3nc4ccccc4n3C)c(=O)oc2c1	Fluor 339 460 2.13 (not shown: Spn DPM-DC inh)
O=c1c2c3nc4ccccc4nc3n(CC3CCCO3)c2ncn1CCc1ccccc1 (configuration not stated)	Fluor 339 460 2.91 (not shown: Spn DPM-DC inh)
COc1ccc(-c2oc(/N=C/N3CCOCC3)c(C#N)c2-c2ccc(OC)cc2)cc1	none
CCCn1c(=O)[nH]c(=O)c2c1nc(-c1ccc3c(c1)OCCO3)n2CCN1CCOCC1	none
O=C(C1CCCN(S(=O)(=O)c2ccc(F)cc2)C1)N(Cc1cccs1)C1CC1 (configuration not stated)	none
COc1ccc2[nH]c(=O)c(CN(C(=O)c3ccncc3)C(C)C)cc2c1	none
O=C1CC(c2ccc(F)cc2)Cc2nc(N3CCN(c4ccccc4)CC3)ncc21 (configuration not stated)	none
Cc1cc(-c2ccccc2)n2ncc(C#N)c2n1	Fluor 339 460 2.1 (not shown: Spn DPM-DC inh)
CC1CCC2(CC1)NC(=O)c1ccccc1O2 (configuration not stated)	none
CN(C(=O)c1ccncc1)c1nnc(-c2ccncc2)s1	Fluor 339 460 3.6 (not shown: Spn DPM-DC inh)
